Assay in all cases: protein-binding microarray (PBM); PBM: ~300 nM protein, 6 mM HEPES pH 7.8, 80 mM KCl, 0.5 mM EDTA, 0.5 mM EGTA, 6% glycerol, 35 ng/ul poly-dIdC, 1% milk, 1 h, room temperature; Ap Aiptasia and Nv Nematostella (sea anemones) / Co Capsaspora / Aq Amphimedon (sponge) / Dm Drosophila / Hu human; RHD is the Rel homology domain; high values mean tight binding
What all share (conditions): dsDNA, one strand shown

For assay [1], the target named is T1, GST-Ap-NF-kB RHD (Exaiptasia pallida (Aiptasia), UniProt A0A913YAJ5 2-422).
T1 sequence: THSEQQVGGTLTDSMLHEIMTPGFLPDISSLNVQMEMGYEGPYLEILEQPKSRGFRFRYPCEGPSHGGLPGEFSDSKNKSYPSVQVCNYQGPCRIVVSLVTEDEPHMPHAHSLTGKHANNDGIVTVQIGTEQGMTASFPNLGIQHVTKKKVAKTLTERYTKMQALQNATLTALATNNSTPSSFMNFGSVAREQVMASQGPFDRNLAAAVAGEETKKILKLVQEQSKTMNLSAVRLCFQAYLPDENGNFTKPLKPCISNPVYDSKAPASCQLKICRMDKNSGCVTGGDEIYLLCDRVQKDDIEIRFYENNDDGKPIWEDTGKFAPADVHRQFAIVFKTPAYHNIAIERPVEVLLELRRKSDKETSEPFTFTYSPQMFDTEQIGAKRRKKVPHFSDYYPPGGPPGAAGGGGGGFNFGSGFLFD

Assay [2] concerns the target T2, GST-Nv-NF-kB (Cys allele) (Nematostella vectensis, UniProt E5G601 2-411).
T2 sequence: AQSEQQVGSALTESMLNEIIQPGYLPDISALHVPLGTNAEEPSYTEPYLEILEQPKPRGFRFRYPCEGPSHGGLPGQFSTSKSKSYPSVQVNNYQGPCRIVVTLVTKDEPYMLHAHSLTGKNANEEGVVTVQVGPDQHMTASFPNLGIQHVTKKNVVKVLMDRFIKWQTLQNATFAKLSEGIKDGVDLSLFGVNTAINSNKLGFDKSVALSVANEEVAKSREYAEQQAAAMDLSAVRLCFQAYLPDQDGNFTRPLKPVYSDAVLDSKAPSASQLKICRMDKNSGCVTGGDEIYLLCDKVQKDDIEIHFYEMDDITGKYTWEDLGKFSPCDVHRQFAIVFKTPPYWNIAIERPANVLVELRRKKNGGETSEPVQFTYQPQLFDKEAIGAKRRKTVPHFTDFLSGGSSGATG

The target of assay [3] is T3, GST-Co-NF-kB (Capsaspora owczarzaki, UniProt F1ARL5 200-546).
T3 sequence: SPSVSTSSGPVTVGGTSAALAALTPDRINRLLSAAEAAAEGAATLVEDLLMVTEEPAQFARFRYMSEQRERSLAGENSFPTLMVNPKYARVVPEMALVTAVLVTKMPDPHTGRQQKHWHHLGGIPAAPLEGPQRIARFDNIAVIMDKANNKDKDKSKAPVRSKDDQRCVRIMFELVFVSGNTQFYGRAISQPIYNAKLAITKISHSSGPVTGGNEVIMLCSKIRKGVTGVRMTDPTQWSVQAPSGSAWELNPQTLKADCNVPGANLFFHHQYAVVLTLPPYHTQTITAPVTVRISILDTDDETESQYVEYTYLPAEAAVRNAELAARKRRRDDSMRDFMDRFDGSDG

The target in assay [4] is T4, GST-Dm-Relish (Drosophila melanogaster, UniProt Q94527 99-473).
T4 sequence: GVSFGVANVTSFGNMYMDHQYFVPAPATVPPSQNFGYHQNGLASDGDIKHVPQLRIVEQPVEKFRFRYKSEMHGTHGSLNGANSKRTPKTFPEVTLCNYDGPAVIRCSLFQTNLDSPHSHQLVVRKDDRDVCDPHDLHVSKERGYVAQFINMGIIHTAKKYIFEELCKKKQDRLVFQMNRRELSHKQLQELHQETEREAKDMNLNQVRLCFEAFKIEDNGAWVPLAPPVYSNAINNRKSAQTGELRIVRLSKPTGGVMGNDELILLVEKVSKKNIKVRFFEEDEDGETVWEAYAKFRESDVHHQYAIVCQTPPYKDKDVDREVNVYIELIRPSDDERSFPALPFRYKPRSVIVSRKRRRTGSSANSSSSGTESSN

The target of assay [5] is T5, GST-Aq-NF-kB (Amphimedon queenslandica, UniProt A9Y5G7 2-389).
T5 sequence: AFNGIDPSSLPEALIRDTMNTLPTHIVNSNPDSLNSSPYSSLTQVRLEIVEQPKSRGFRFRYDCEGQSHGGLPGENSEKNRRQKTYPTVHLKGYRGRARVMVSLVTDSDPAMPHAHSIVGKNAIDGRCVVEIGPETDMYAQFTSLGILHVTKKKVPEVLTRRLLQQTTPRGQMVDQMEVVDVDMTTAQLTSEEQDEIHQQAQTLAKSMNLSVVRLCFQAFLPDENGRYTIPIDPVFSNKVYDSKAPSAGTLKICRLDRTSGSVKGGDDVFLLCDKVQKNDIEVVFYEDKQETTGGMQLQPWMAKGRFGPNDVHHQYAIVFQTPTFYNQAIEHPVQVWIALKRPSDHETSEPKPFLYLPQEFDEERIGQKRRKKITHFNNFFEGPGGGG

With “CCGATTAACATCAGGGGAGCACCTGATGTTAATCGGGTCTTGATTCGCTTGACGCTGCTG”, the binding signal in assay [1] turned out to be 4.77 z-score; in assay [2] it was 3.52 z-score; in assay [3] it was 3.23 z-score; in assay [4] it was 4.91 z-score; in assay [5] it was 4.81 z-score.
The corresponding values for “CCGATTAACATCAAGGTTTTCCCTGATGTTAATCGGGTCTTGATTCGCTTGACGCTGCTG” are 4.36 z-score, 5.34 z-score, 4.71 z-score, 5.1 z-score and 5.65 z-score.
The corresponding values for “CCGATTAACATCAGGGAATTGTATGATGTTAATCGGGTCTTGATTCGCTTGACGCTGCTG” are 2.85 z-score, 4.78 z-score, 3.1 z-score, 1.21 z-score and 4.7 z-score.
With “CCGATTAACATCAGGGGAGCCCCTGATGTTAATCGGGTCTTGATTCGCTTGACGCTGCTG”, the binding signal in assay [1] was 8.45 z-score; in assay [2], 6.25 z-score; in assay [3], 3.64 z-score; in assay [4] it was 8.74 z-score; in assay [5], 8.27 z-score.
The corresponding values for “CCGATTAACATCAGGGGGTCTACTGATGTTAATCGGGTCTTGATTCGCTTGACGCTGCTG” are 4.22 z-score, 2.44 z-score, 1.58 z-score, 7.11 z-score and 4.4 z-score.
“CCGATTAACATCAAAAAACACCCTGATGTTAATCGGGTCTTGATTCGCTTGACGCTGCTG”: the binding signal in assay [1] was determined as 4.07 z-score; in assay [2], 4.18 z-score; in assay [3], 2.93 z-score; in assay [4] it was 6.06 z-score; in assay [5], 5.32 z-score.
The corresponding values for “CCGATTAACATCAAATATACCCATGATGTTAATCGGGTCTTGATTCGCTTGACGCTGCTG” are 2.13 z-score, 2.41 z-score, 1.8 z-score, 2.31 z-score and 2.52 z-score.
The corresponding values for “CCGATTAACATCAGGGGTATACCTGATGTTAATCGGGTCTTGATTCGCTTGACGCTGCTG” are 4.25 z-score, 2.43 z-score, 3.98 z-score, 4.15 z-score and 4.94 z-score.
Take “CCGATTAACATCAGGGGTATAACTGATGTTAATCGGGTCTTGATTCGCTTGACGCTGCTG”: the binding signal in assay [1] worked out at 1.94 z-score; in assay [2] it was 1.77 z-score; in assay [3], 3.43 z-score; in assay [4], 1.06 z-score; in assay [5], 2.25 z-score.
The corresponding values for “CCGATTAACATCAATCTACCCCCTGATGTTAATCGGGTCTTGATTCGCTTGACGCTGCTG” are 4.86 z-score, 3.1 z-score, 7.41 z-score, 2.3 z-score and 3.68 z-score.
As for “CCGATTAACATCAGGGAAATATATGATGTTAATCGGGTCTTGATTCGCTTGACGCTGCTG”, the binding signal in assay [1] was 3.7 z-score; in assay [2], 5.66 z-score; in assay [3], 5.34 z-score; in assay [4] it was 1.94 z-score; in assay [5], 6.09 z-score.
On to “CCGATTAACATCAAATAAATCCCTGATGTTAATCGGGTCTTGATTCGCTTGACGCTGCTG”, for which the binding signal in assay [1] came to 3.07 z-score; in assay [2], 4.02 z-score; in assay [3], 1.92 z-score; in assay [4], 5.66 z-score; in assay [5], 5.06 z-score.
With “CCGATTAACATCACGAAAATCCCTGATGTTAATCGGGTCTTGATTCGCTTGACGCTGCTG”, the binding signal was 4.71 z-score in assay [1]; 4.39 z-score in assay [2]; 1.55 z-score in assay [3]; 6.19 z-score in assay [4]; 4.64 z-score in assay [5].

The values are drawn from PMC5700166.
